Measurements from PubChem BioAssay (NCI).
This is part of a sample that, as a whole, favours compounds with a hit. Of some 83,000 tested, about 20% had one in any assay.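 Cells were grown in 96-well plates and exposed to the test compound at a single concentration for 48 hours; results are reported as percent growth, with values below 10 considered active.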 A number with no mark means an inactive call. Active and inactive are the calls of the source.

These molecules were tested on HL-60(TB) leukemia (assay: NCI-60 one-dose screen, 48 h (100 = growth as untreated, 0 = no growth, -100 = all killed)). Conditions: 10 µM unless noted.
For `CCNc1nc(S(=O)(=O)CC)nc2ccccc12`, the growth was 91.8%. With `COc1ccc(-c2cnc3ccnn3c2-c2cc(OC)c(OC)c(OC)c2)cc1` the growth was -22% (active). In the case of `CC(=O)Oc1ccc(OC(C)=O)c2ccccc12`, the growth is reported as -17.4% (active). With `O=C(CCN1CCCC1)Nc1ccc2c(NCc3ccccc3)c3ccccc3nc2c1` the growth was -40.8% (active). In the case of `O=C(NCCc1ccccn1)OCc1nc2nc(Cl)nc(N3CCOCC3)c2[nH]1`, the growth is reported as -47.6% (active). In the case of `O=C(Nc1ccncc1)C(=O)c1cn(S(=O)(=O)c2ccccc2F)c2ccccc12`, the growth is reported as 12.7%. Work on `Oc1cc(O)c(Br)cc1Br` yielded a growth of 104%. For `COc1cc2c(cc1OCCCCN1CCN(CC(=O)Nc3ccc(Cl)cc3C(=O)c3ccccc3Cl)CC1)N=CC1CCCN1C2=O` (stereo unspecified), the growth was -72.1% (active). `CCCCOC(=O)c1ccc(NC(=O)CCl)cc1` was tested, and the growth was 25.3%. `COc1ccc2cc1Oc1ccc(cc1)C[C@H]1c3c(cc4c(c3Oc3cc5c(cc3OC)CCN(C)[C@@H]5C2)OCO4)CCN1C` showed a growth of 36.3%. In the case of `O=C(CSc1oc(-c2ccccc2)nc1S(=O)(=O)c1ccccc1)Nc1ccc(F)cc1`, the growth is reported as 63.5%. With `COc1ccc(-c2nc(-c3nc4cc(Cl)c(Cl)cc4[nH]3)c3ccccn23)cc1` the growth was 99.9%. Molecule `CN(C)Cc1cc(C(C)(C)CC(C)(C)C)ccc1O` has a growth of 94.4%. Molecule `O=C(CS)Nc1ccc2ccccc2c1` has a growth of 120%. For `COc1ccc2[nH]c(=O)c3c4ccccc4cn3c2c1`, the growth was -28.4% (active). `CC1=C/C(=N\N=C2/C=C(C)CC(C)(C)C2)CC(C)(C)C1` showed a growth of 84.1%.
